Holding throughout (assay): glycan array binding signal (z-score within array); higher = stronger binding
Common to all, as to settings: glycan notation: IUPAC condensed, linker removed

In experiment [1] the target is Fuc(a1-2)Gal(b1-3)GalNAc(b1-4)[Neu5Ac(a2-3)]Gal(b1-4)Glc. A digest of the protocol: (§1)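 The Consortium for Functional Glycomics database supplied 3228 glycan arrays, of which those lacking an available protein sequence were dropped. The binding signal, a within-array Z-score, was averaged across arrays of the same protein sequence and across linkers. Negative scores can be read as non-binding.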

The target in experiment [2] is Fuc(a1-2)Gal(b1-3)GlcNAc6S. In a few lines:
as §1

For experiment [3], the target named is Fuc(a1-2)Gal(b1-3)[Fuc(a1-4)]GlcNAc(b1-3)[Fuc(a1-3)[Gal(b1-4)]GlcNAc(b1-6)]Gal(b1-4)Glc. A digest of the protocol: as §1
Another experiment has as its target Fuc(a1-2)Gal(b1-4)Glc6S. In a few lines:
as §1

A further experiment addresses Fuc(a1-2)Gal(b1-4)GlcNAc. A digest of the protocol: as §1
The target in experiment [4] is Fuc(a1-2)Gal(b1-4)GlcNAc(b1-2)Man(a1-3)[Fuc(a1-2)Gal(b1-4)GlcNAc(b1-2)Man(a1-6)]Man(b1-4)GlcNAc(b1-4)[Fuc(a1-6)]GlcNAc. In a few lines: as §1
Experiment [5] addresses Fuc(a1-2)Gal(b1-4)GlcNAc(b1-3)Gal(b1-4)GlcNAc. A digest of the protocol: as §1
The target in experiment [6] is Fuc(a1-2)Gal(b1-4)[Fuc(a1-3)]GlcNAc(b1-3)GalNAc. A digest of the protocol: as §1
For experiment [7], the target named is Fuc(a1-2)[Gal(a1-3)]Gal(b1-4)[Fuc(a1-3)]Glc. In a few lines:
as §1

Experiment [8] concerns the target Fuc(a1-2)[GalNAc(a1-3)]Gal(b1-4)Glc. A digest of the protocol:
as §1

For experiment [9], the target named is Fuc(a1-2)[GalNAc(a1-3)]Gal(b1-4)GlcNAc(b1-2)Man(a1-3)[Fuc(a1-2)[GalNAc(a1-3)]Gal(b1-4)GlcNAc(b1-2)Man(a1-6)]Man(b1-4)GlcNAc(b1-4)[Fuc(a1-6)]GlcNAc. In a few lines: as §1
For experiment [10], the target named is Fuc(a1-2)[GalNAc(a1-3)]Gal(b1-4)GlcNAc(b1-6)GalNAc. In a few lines: as §1
Experiment [11] has as its target Fuc(a1-2)[GalNAc(a1-3)]Gal(b1-4)[Fuc(a1-3)]GlcNAc. A digest of the protocol:
as §1

For experiment [12], the target named is Fuc(a1-2)[GalNAc(a1-3)]Gal(b1-4)[Fuc(a1-3)]GlcNAc(b1-3)GalNAc. A digest of the protocol: as §1
For experiment [13], the target named is Fuc(a1-3)[Gal(b1-4)]GlcNAc(b1-2)Man(a1-3)[Fuc(a1-3)[Gal(b1-4)]GlcNAc(b1-2)Man(a1-6)]Man(b1-4)GlcNAc(b1-4)[Fuc(a1-6)]GlcNAc. In a few lines: as §1
Experiment [14] has as its target Fuc(a1-3)[Gal(b1-4)]GlcNAc(b1-3)Gal(b1-4)[Fuc(a1-3)]GlcNAc(b1-3)Gal(b1-4)[Fuc(a1-3)]GlcNAc. A digest of the protocol: as §1
Experiment [15] deals with Fuc(a1-3)[Gal(b1-4)]GlcNAc6S. In a few lines:
as §1

Experiment [16] deals with Gal(a1-3)Gal(b1-4)[Fuc(a1-3)]GlcNAc(b1-2)Man(a1-3)[Gal(a1-3)Gal(b1-4)[Fuc(a1-3)]GlcNAc(b1-2)Man(a1-6)]Man(b1-4)GlcNAc(b1-4)GlcNAc. In a few lines: as §1
For experiment [17], the target named is Gal(a1-4)Gal(b1-4)GlcNAc(b1-2)Man(a1-3)[Gal(a1-4)Gal(b1-4)GlcNAc(b1-2)Man(a1-6)]Man(b1-4)GlcNAc(b1-4)GlcNAc. In a few lines: as §1
Experiment [18] concerns the target Gal(b1-3)GlcNAc(b1-2)[Gal(b1-3)GlcNAc(b1-6)]Man(a1-6)[Gal(b1-3)GlcNAc(b1-2)Man(a1-3)]Man(b1-4)GlcNAc(b1-4)GlcNAc. In a few lines: as §1
The target of experiment [19] is Gal(b1-3)GlcNAc(b1-3)Gal(b1-4)[Fuc(a1-3)]GlcNAc. In a few lines: as §1
In experiment [20] the target is Gal(b1-3)GlcNAc(b1-6)Gal(b1-4)GlcNAc. A digest of the protocol:
as §1

Experiment [21] has as its target Gal(b1-4)GlcNAc(b1-2)Man(a1-3)[Gal(b1-4)GlcNAc(b1-2)Man(a1-6)][GlcNAc(b1-4)]Man(b1-4)GlcNAc(b1-4)[Fuc(a1-6)]GlcNAc. In a few lines: as §1
Experiment [22] deals with Gal(b1-4)GlcNAc(b1-3)Gal(b1-4)GlcNAc(b1-2)[Gal(b1-4)GlcNAc(b1-3)Gal(b1-4)GlcNAc(b1-6)]Man(a1-6)[Gal(b1-4)GlcNAc(b1-3)Gal(b1-4)GlcNAc(b1-2)Man(a1-3)]Man(b1-4)GlcNAc(b1-4)GlcNAc. In a few lines:
as §1

This is one part of a sample in which the strongest signals are shown more often than they occur.

B1: GS7807H-bfa-490-18-490 (Bacteroides fragilis) (protein)
chain: GNLEEMNIDPDNATQTHPKLLLTQICMNAFKRGTDGMYATKKVIQADGESADQYYKWTRGSFGYYDNLRNVQKMGEEAERVNAPVYTALTKFFRAYYFYELTLRFGDIPYSQALKGEKEEIYTPEYDAQEDVFAGILQELREADEILANDASVIDGDIIYNGNSTQWRKLINSFRLKVLMTLSNHTTVGNINIASEFKNIATNSPLMNSLADNGQLVYLDQQGNRYPQFNAQWSGYYMDDTFIQRMRERRDPRLFIFSAQTNKGKTEGKPIDDFSSYEGGDPAAPYSDAIIKVSEGTISPINDRFRTDPIVEPTMLMGYAELQQILAEAVVRGWISGNAQTYYEKGIRASFSFYETHAKDYAGYLNENAVAQYLKEPLVDFTQASGTEEQIERIIMQKYLVTFYQGNWDSFYEQLRTGYPDFRRPAGTEIPKRWMYPQGEYDNNGTNVETAITRQFGAGNDKINQATWWQKKS
For the molecule B1, the “glycan array binding signal (z-score)” value is -0.424 in [1]; 0.079 in [2]; -0.223 in [3]; -0.448 with Fuc(a1-2)Gal(b1-4)Glc6S; -0.024 with Fuc(a1-2)Gal(b1-4)GlcNAc; 2.33 in experiment [4]. The “glycan array binding signal (z-score)” value in [5] is -0.786; in experiment [6] it was 0.672; in experiment [7], -0.426; in experiment [8], -0.704; in [9] it was 0.217; in [10], -0.479. For the same molecule, the “glycan array binding signal (z-score)” value in [11] is 0.449; in experiment [12], 0.984; in experiment [13], 1.38; in experiment [14] it was 0.166; in experiment [15], -0.707; in experiment [16], 1.36. Also, the “glycan array binding signal (z-score)” value in [17] was 6.27; in [18] it was 2.29; in [19], 0.374; in [20], 9.32; in experiment [21], -0.8; in experiment [22], 11.2.
